In PubChem BioAssay AID648 (SRMLSC, 2007):
The campaign covered roughly 86,000 compounds. About 920 (1.1%) were called active. What follows is part of a selection rich in actives, with near analogues and random picks from the rest. Unmarked numbers belong to inactive results.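 The calls were made as follows: active = viability at or below 30%; inactive = viability above 30%.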

Assay: inhibitors of HUVEC proliferation, primary screen, cell-based, 384-well (AID 648);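 also: 100% = median luminescence of DMSO-only cell control wells on each plate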
Details: CellTiter-Glo luminescence, 72 h, hits give low values, screened at 10 µM (by protocol)
Compound CCn1c(COc2ccc(OC)cc2)nnc1SCC(=O)Nc1cc(OC)ccc1OC has a viability of 98%. COc1ccc(-c2nnco2)cc1OC showed a viability of 102%. Compound CCC(=O)NC(Nc1nc2ccc(C)cc2s1)(C(=O)OC)C(F)(F)F (configuration not stated) has a viability of 101%. With O=C(CCN1C(=O)c2ccccc2C1=O)NCCN1CCOCC1 the viability was 93.8%. CCCCCCc1cc2cc(-c3nnc(-c4cccc(OC)c4)o3)c(=O)oc2cc1O showed a viability of 31.1%. With CCN(CC)C(=O)CSc1ncnc2c1cnn2-c1ccccc1 the viability was 123%. In the case of CC(C)CC[n+]1ccn(C2=C([O-])c3ccccc3C(=O)/C2=N\S(=O)(=O)c2ccccc2)c1, the viability was 20.6% (active). With Cc1cc(C)n(-c2nc(SCC(=O)N3CCCC3)c3c4c(sc3n2)CCCC4)n1 the viability was 16.2% (active). Cc1cc(Br)ccc1NC(=O)C1CCCO1 (configuration not stated) showed a viability of 90.3%. With Cc1ccc(C2(C(F)(F)F)N=C3Sc4cc(C)cc(C)c4N3C(=O)N2)cc1 (configuration not stated) the viability was 21.8% (active). In the case of Nc1c(C(=O)NCc2ccccc2)sc2nc3c(cc12)C(=O)CCC3, the viability was 84.8%. Compound CCN(CC)CCCNC(=O)CCc1ccccc1 has a viability of 103%. In the case of CC(Oc1ccc(Cl)cc1)c1ccnn1S(C)(=O)=O (configuration not stated), the viability was 73.7%. With CCNC(=O)NC(=O)C(C)OC(=O)c1cc(S(=O)(=O)N2CCCCCC2)ccc1OC (configuration not stated) the viability was 79.6%. CC(C)c1ccc(-c2noc(C3CCCN(S(C)(=O)=O)C3)n2)cc1 (configuration not stated) gave a viability of 82.4%. Compound COc1cc(C(=O)OC(C)C(=O)NCC2CCCCC2)cc(NC(=O)c2ccco2)c1OC (configuration not stated) has a viability of 100%. Work on CCN(CC)C(=O)CC1(c2ccccc2OC)CCOC(C(C)C)C1 (configuration not stated) yielded a viability of 103%. Brc1ccc(-c2nnc(-c3ccccc3)o2)o1 showed a viability of 90.9%. For c1ccc2c(c1)C(=NC1CCCCC1)NC2=NC1CCCCC1, the viability was 26.7% (active). Work on CCn1c(CNC(=O)c2ccccc2)nnc1SCC(=O)N1CCN(c2ccccc2)CC1 yielded a viability of 98.7%. Work on O=C1CCCCC(=O)c2ccccc2N1 yielded a viability of 98.7%. In the case of Cc1coc2c(O)cc3c(c12)OC1(N2CCCCC2)C(=O)NCCCC31 (configuration not stated), the viability was 6.44% (active). With COc1cc2c(cc1OC)C(C(C)C)=NC(C)(C)C2 the viability was 90.5%. Compound CCN(c1ccccc1)S(=O)(=O)c1ccc(C(=O)Nc2nccs2)cc1 has a viability of 104%. For Cc1ccc(S(=O)(=O)NCCSC(C)(C)C)cc1, the viability was 103%. O=C(CSCc1c(F)cccc1Cl)NCC1CCCO1 (configuration not stated) showed a viability of 101%. With Cc1nc(Nc2ccc3c(c2)OCCO3)c2nnn(Cc3ccccc3Cl)c2n1 the viability was 29.5% (active). With CCN1CCN(C(c2cccnc2)c2cc(Cl)c3cccnc3c2O)CC1 (configuration not stated) the viability was 74.6%. In the case of Fc1ccc(-n2c(Cc3ccccc3)nnc2SCc2nc(-c3ccc(Cl)cc3)no2)cc1, the viability was 76.6%. Compound CC(=O)Nc1ccc(NC(=O)CSCc2cnn(-c3ccccc3)c2-n2cccc2)cc1 has a viability of 89.5%. CCOc1ccc(Nc2oc(Cc3ccccc3)nc2C#N)cc1 showed a viability of 104%. With O=C1CSC2=NCN(c3ccccc3)CN12 the viability was 93.5%. Compound COC(=O)c1nc2ccccc2s1 has a viability of 93.3%. In the case of Cc1[nH][nH]c(=O)c1N=Nc1ccccc1, the viability was 109%. Compound COc1ccc(/C=C/C(=O)Nc2c(C)nn(C)c2C)cc1COc1ccc(Br)cc1 has a viability of 46.5%. Work on O=C(O)CCN=C1CCc2ccccc2N1 yielded a viability of 95.7%. For Cc1[nH][nH]c(=O)c1C(c1ccc(-c2ccc(Cl)cc2)o1)c1c(C)[nH][nH]c1=O, the viability was 24% (active). Compound CCC1(C)Cc2c(sc3nc4n(c(=O)c23)CCCS4)CO1 (configuration not stated) has a viability of 101%. Work on CCCn1c(=O)c2ccccc2n2c(SCC(=O)/C(C#N)=C(\C)N)nnc12 yielded a viability of 83.6%. C#CCNc1nc(C(C)C)nc2c1nnn2Cc1ccccc1F gave a viability of 127%. With Oc1c(CN2CCN(c3ccc(F)cc3)CC2)cc(Cl)c2cccnc12 the viability was 5.81% (active). For Fc1ccccc1/C=C1\CCCC2=C1Nc1ncnn1C2c1ccccc1F (configuration not stated), the viability was 13% (active). With COc1ccc(NC(=O)/C(Cl)=C(/Cl)S(=O)Cc2ccc(C)cc2)cn1 (configuration not stated) the viability was 1.52% (active). CCCN(Cc1cc2cccc(C)c2[nH]c1=O)S(C)(=O)=O showed a viability of 95.8%. CCOc1ccc(S(=O)(=O)Nc2ccc(S(=O)(=O)Nc3cc(OC)ccc3OC)cc2)cc1 gave a viability of 95.7%. C=C(C)CSc1nnc(-c2ccc(C)cc2)n1N showed a viability of 93.8%. CCOC(=O)c1nnn(-c2nonc2-n2cccc2)c1CN1CCOCC1 gave a viability of 100%. For CC(Nc1nc(N2CCCC2)nc2ccccc12)c1ccccc1 (configuration not stated), the viability was 4.14% (active). In the case of C=CCn1c(N)c(S(=O)(=O)c2cccs2)c2nc3ccccc3nc21, the viability was 107%. Compound Cc1nc2nc(COc3ccccc3)[nH]n2c(=O)c1C has a viability of 88.1%. Cc1ccc(OCC(=O)N/N=C\c2ccco2)c(C)c1 showed a viability of 93%. For c1ccc(-n2nc3ccccc3n2)cc1, the viability was 94.1%. CC(C)n1c(C(O)c2ccccc2)nc2ccccc21 (configuration not stated) gave a viability of 99.3%. Work on Cc1nc2ccccc2c(=O)n1CCCn1ccnc1 yielded a viability of 92.5%. With N/C(=N\OC(=O)Nc1ccc(Cl)c(Cl)c1)c1ncc(C(F)(F)F)cc1Cl the viability was 60.3%. C=CCn1c(N)cc(=O)nc1SCC(=O)Nc1cccc2ccccc12 showed a viability of 103%. Compound CCOc1ccc(S(=O)(=O)N2CCCCCC2)c2ccccc12 has a viability of 102%. Work on C1=C(CCNc2ncnc3c2cnn3-c2ccccc2)CCCC1 yielded a viability of 94.9%. For FC(F)(F)c1nnc2ccc(N3CCN(c4ccccc4)CC3)nn12, the viability was 85.4%. Work on Cc1ccc(-c2noc(CC(c3ccccc3)c3ccccc3)n2)cc1 yielded a viability of 135%. With Cc1cccc(C)c1N1CCN(S(=O)(=O)N2CCOCC2)CC1 the viability was 108%. CCSc1nnc(NC(=O)Cc2ccccc2OC)s1 gave a viability of 93.5%.
